Sampled rows, rich in hits. Any-hit rate of the full collection: about 3.7%.
MazEF act: MazEF (E. coli) toxin RNase activation; actives 0.32% (n = 350,000); FAM/BHQ RNA-DNA oligo cleavage fluorescence, 5 h; P0AE70; activation, % at 20 µM; AID 504720; in the data active = activation above about 50%
Anthrax LF inh2: blocks Bacillus anthracis lethal factor protease. multiplex microsphere protease cleavage assay, LF. inhibition, % at 10 µM. actives 0.12% (n = 360,000)
BoNT-A LC inh2: inhibitors of Botulinum neurotoxin A light chain protease; multiplex microsphere protease substrate cleavage, flow cytometry; inhibition, % at 10 µM; actives 0.17% (n = 360,000); AID 588499
BoNT F protease: inhibitors of Botulinum neurotoxin F light chain protease. Multiplex microsphere protease cleavage assay, flow cytometry. inhibition, % at 10 µM. actives 0.22% (n = 360,000). AID 588497; in the data active = inhibition above about 35%, passing the limit was not always enough; inconclusive = no clear call, values can overlap the other calls
Bead autofluor: counter-screen for toxin protease inhibitors: compound fluorescence | compound autofluorescence counterscreen, microsphere flow cytometry; stronger effect = higher value | fluorescence intensity (test concentration not listed) | actives 3.1% (n = 360,000) | AID 624483; in the data active = fluorescence intensity above about 16000; inconclusive = no clear call, values can overlap the other calls
Large screens that a line does not name were inactive. Cut-off read from the data, not from the text of the source, unless noted: active = inhibition above about 30%; inconclusive = no clear call, values can overlap the other calls; inactive = below that.

NNS(=O)(=O)c1ccc(Sc2ccccn2)c([N+](=O)[O-])c1	MazEF act 220
Cc1nn(C(C)C(=O)NNC(=S)Nc2ccc(F)cc2)c(C)c1[N+](=O)[O-] (centres undefined)	Bead autofluor 24064
O=C(Nc1cccnc1)c1noc2c1CCCC2	Bead autofluor 26961
Cc1noc(C)c1C(=O)NCCC1=CCCCC1	none
CC(=O)C12CCCCC1CC1C3CC(C)C4(O)CC(=O)CCC4(C)C3CCC12C (centres undefined)	BoNT F protease 35
O=C(Nc1nncs1)c1cccc(S(=O)(=O)N2CCCC2)c1	none
CCCNC(=O)Cn1c(=O)/c(=C\c2ccc(-c3ccc([N+](=O)[O-])cc3)o2)s/c1=C\C(=O)C(C)(C)C	MazEF act 86.4
COc1ccc(C[C@H](N)C(=O)N[C@H]2[C@@H](O)[C@H](n3cnc4c(N(C)C)ncnc43)O[C@@H]2CO)cc1	none
CC1Cc2ccccc2N1CC(=O)NC(=O)NC1CCCC1 (centres undefined)	none
CCC(=Nc1ccc(OC)cc1OC)c1c(O)n(C2CCCCC2)c(=O)[nH]c1=O	Bead autofluor 22084
CC(C)(C)c1cn(-c2ccc(F)cc2)c(=S)[nH]1	BoNT-A LC inh2 inconclusive, Bead autofluor 19889
CCCCCCc1nc(C(N)=O)c2[nH]c(=O)n(-c3ccccc3F)c2n1	none
COc1ccc2nc(NC(=O)CSc3nnc(C)s3)sc2c1	Bead autofluor 21301
Cc1cc(NC(=O)c2noc3c2CCCC3)no1	Bead autofluor 21619
CC(C)c1nc(Cl)c(C#N)c2c1COC(C)(C)C2	BoNT-A LC inh2 inconclusive, BoNT F protease inconclusive
CCCCOc1ccc(/C=C/C(=O)NCCc2nc3ccccc3[nH]2)cc1	Bead autofluor 21858
O=C(NCC(=O)N1CCC(Cc2ccccc2)CC1)c1ccccc1F	none
CCCS(=O)(=O)NC(=O)C1(C)CCN(C(=O)c2ccc(F)cc2Cl)C1 (centres undefined)	none (no result: MazEF act)
C=C(C)Cn1c(=O)c2c(nc3n2CCN3c2cccc(Cl)c2C)n(C)c1=O	none
Nc1nnnn1/N=C/C=C/c1ccccc1	none
O=C(Nc1ccc(CN2CCCCC2)cc1)c1ccc2c(c1)OCO2	Bead autofluor 20600
Cc1sc(NC(=O)C2CCCCC2C(=O)O)c(C(N)=O)c1-c1ccccc1 (centres undefined)	none
CCCSc1nc(NCc2ccco2)c2c3c(sc2n1)COC(C)(C)C3	Bead autofluor 17467
O=C(CCCCCn1c(=S)[nH]c2ccccc2c1=O)N1CCC2(CC1)OCCO2	Bead autofluor 21724
Cc1ccc(OCC(=O)N2N=C(C(F)(F)F)CC2(O)C(C)(C)C)cc1C (centres undefined)	Bead autofluor 19845
COc1cc2cc(C(c3nnnn3C(C)(C)C)N3CCc4ccccc4C3)c(=O)[nH]c2cc1OC (centres undefined)	none
COc1ccc(CN(C)C(=O)Cn2ccc(NC(=O)OCc3ccccc3)nc2=O)cc1OC	none
COc1ccc(N/C=C2\C(=O)CCc3c2oc2cc(Cl)c(O)c(Cl)c32)cc1	MazEF act 120
COC(=O)c1cc(C(=O)c2ccc(Cl)cc2Cl)cn1C	BoNT-A LC inh2 inconclusive, Bead autofluor 21700
S=C(Nc1ccc(Cl)cc1)N1CCN(C2CCCCC2)CC1	Bead autofluor 21880
CCOC(=O)C1C(=O)CC(C)(O)C(C(=O)OCC)C1c1ccccc1OC (centres undefined)	Bead autofluor 21006
O=C(NC1CCCCC1)C1CN(S(=O)(=O)c2ccccc2)CCN1S(=O)(=O)c1ccccc1 (centres undefined)	Bead autofluor 24405
O=C(C[n+]1cccc2ccccc21)c1ccc(Br)cc1	BoNT F protease inconclusive
CCOC(=O)[C@]12CCC=C1N(Cc1cccc3ccccc13)C(=O)[C@H](CC(=O)N1CCCC1)C2	none (no result: MazEF act)
COCCCNC(=O)C[C@@H]1C[C@@]2(C(=O)OC)CCCCC=C2N(Cc2ccc(Cl)cc2Cl)C1=O	none (no result: MazEF act)
COc1cccc(C(C2C(=O)CC(C)(C)CC2=O)C2C(=O)CC(C)(C)CC2=O)c1	none
COc1ccccc1-c1cc(C(=O)Nc2cc(C)nn2-c2ccccc2)no1	Bead autofluor 20928
C=CCn1c(=O)c2c(nc3n2CCN3c2cccc(Cl)c2C)n(C)c1=O	Bead autofluor 16780
CCOC(=O)CCc1c(C)c2ccc3c(c2oc1=O)CN(CCCO)CO3	none
Cc1cc2occ(CC(=O)Nc3nccs3)c2cc1C(C)C	BoNT-A LC inh2 inconclusive, Bead autofluor 22242
O=C1NC[C@H](CCCCN2C[C@H](Cc3ccc(O)cc3)N(Cc3ccccc3)C(=O)C2=O)N(CCc2ccccc2)C1=O	none (no result: MazEF act)
O=C(NCc1ccco1)c1cc(C(=O)C2CC2)c[nH]1	BoNT-A LC inh2 inconclusive, Bead autofluor 21145
Cc1ccc2[nH]c(=O)c(-c3nc4ccccn4c3NCc3ccco3)cc2c1	Bead autofluor 16211
COc1cccc(CNC(=O)CSc2nc3ccc(C)cc3[nH]2)c1	none
Nc1nc2c(nnn2C2CC(O)C(CO)O2)c(=O)[nH]1 (centres undefined)	none (no result: MazEF act)
Cc1ccc(SCc2[nH]nc3c2C(c2ccco2)C(C#N)=C(N)O3)cc1 (centres undefined)	none
Cc1cc(Cl)c(S(=O)(=O)Nc2ccc3c(c2)OCO3)cc1OCC(N)=O	none
Cc1ccc(N2C(=O)C(O)(C(F)(F)F)C3=C2CC(C)(C)CC3=O)cc1 (centres undefined)	none
CCN(CC)CCCN(Cc1cc2cc3c(cc2[nH]c1=O)OCO3)C(=S)NC	BoNT F protease 35.3
O=C(CN1C(=O)c2ccccc2C1=O)Nc1ccccc1	BoNT F protease inconclusive
COc1ccc(Nc2nc(-c3ccc4c(c3)NC(=O)CO4)cs2)cc1	none
CCc1c(C)sc(NC(=O)Cc2ccccc2C)c1C(=O)N1CCOCC1	Bead autofluor inconclusive
COc1cc(C)c(S(=O)(=O)N2CCN=C2c2ccccc2)cc1C	none
CN1CCCC(OC(=O)c2ccccc2Br)C1 (centres undefined)	none
COc1cccc(NC(=O)Cn2c(=O)oc3ccccc32)c1	Bead autofluor 23609
CC(C)CCNC(=O)C1CCN(c2nc3ccccc3o2)CC1	Bead autofluor 16365
COc1ccc(-n2c(=O)cc(N3CCOCC3)[nH]c2=O)cc1	Bead autofluor 19939
COc1ccc(CC(=O)N2CCNC2=O)cc1	Bead autofluor 19689
Cc1ccc(NC(=O)Cc2nnc(SCC(=O)c3ccc(Br)cc3)n2C)cc1	Bead autofluor 21836
Cc1nnc2c3ccccc3c(-c3cccc4ccccc34)nn12	BoNT-A LC inh2 inconclusive, Bead autofluor 19934
O=C(O)CCNS(=O)(=O)c1ccc(Oc2ccccc2Cl)cc1	Bead autofluor 17172
Cc1cc(Cl)c(S(=O)(=O)N2CCCC2)cc1OCC(=O)NC1CCCCC1	BoNT-A LC inh2 inconclusive, Bead autofluor 20066
Cc1ccc(NS(=O)(=O)c2ccc(N3C(=O)CCC3=O)cc2)cc1	Bead autofluor 18928
Cc1c(O)cnc2nn(-c3ccccc3)c(=N)n12	none (no result: MazEF act)

Assay outcomes as filed in PubChem.
